Source: ChEMBL document CHEMBL3988442, “University of Dundee, Small-Polar-MMV Screening Library” (2021)
The campaign covered roughly 38,000 compounds. About 1,200 (3.2%) showed an effect of 50% or more. The median lay at about -58%. What follows is part of a selection rich in strong results, with near analogues and random picks from the rest.

system: Plasmodium falciparum; assay: Calibr Malaria Delayed Death Assay SOP; type: functional, organism-based; set-up: scale not given: in the data most compounds retested in dose-response had high values; conditions: concentration 4.99e-06 (unit not given; other assays of the set use mol/L)

Row | SMILES | Percent Effect
1 | COc1nn(C)c2c1CCCN(C(=O)c1ccc3ccccc3n1)C2.O=C(O)C(F)(F)F | -93.98%
2 | CC(=O)N1CCC2(CCN(C(=O)c3ccc(F)c(C(F)(F)F)c3)CC2)C1 | -64.74%
3 | Cc1cnc(N2C[C@@H]3CN(Cc4ccco4)CCC[C@]3(C(=O)O)C2)nc1.O=C(O)C(F)(F)F | -71.37%
4 | CCC(=O)N1CCC2(COCc3cnc(N4CCOCC4)nc32)C1 (stereo not drawn) | -52.14%
5 | Cc1cc(-n2cccn2)ccc1CN1CCOCC(CN(C)C)C1 (stereo not drawn) | 73.33%
6 | CCN1CCC(CNCc2cc(C)ccc2OC)C1 (stereo not drawn) | 82.22%
7 | Cc1cccc(NC(=O)C(C)Oc2ccc3c(c2)OCO3)n1 (stereo not drawn) | -110.7%
8 | OC1(CNCc2ccc(F)c(C(F)(F)F)c2)CCSCC1 | 54.72%
9 | COc1cccc(CN2CCC3(CC2)CCN(c2ncc(F)cn2)C3)c1.O=C(O)C(F)(F)F | -115%
10 | COCCn1ccnc1CN1CCc2[nH]cnc2C1c1ccccn1 (stereo not drawn) | -16.31%
11 | COc1ccccc1N1CCC(CNC(=O)N(C)Cc2ccco2)C1 (stereo not drawn) | -114.8%
12 | Cc1cc(C)cc(C(=O)N2CCCN(CC(N)=O)CC2)c1 | -30.23%
13 | Cc1ccoc1C(=O)N1CCCC(CNS(C)(=O)=O)C1 (stereo not drawn) | -23.43%
14 | COc1ccccc1C(=O)NC(c1ccccn1)[C@H]1CC[C@H](CN)CC1 (stereo partly drawn) | -2.636%
15 | COCC(=O)N1C[C@@H](OCc2cccnc2)[C@H]2OCCC[C@@H]21.O=C(O)C(F)(F)F | 7.671%
16 | Cc1n[nH]cc1C(=O)N1CCCC(c2cccc(-n3ccnc3)n2)C1 (stereo not drawn) | -34.99%
17 | O=C(C1CCOCC1)N1CC[C@@H](N2CCOCC2)[C@@H]1Cc1ccccc1 | 3.107%
18 | Cc1nc(CN2CCO[C@H]3[C@@H](Oc4ccccn4)CC[C@@H]32)cs1.O=C(O)C(F)(F)F.O=C(O)C(F)(F)F | -51.07%
